Test results from PubChem BioAssay.
Activity calls are given as the source filed them.

Tests used:
Albumin (Bos taurus) = Albumin (Bos taurus) (UniProt P02769); experiment: bovine serum albumin binders on microarray, profiling panel, artefact control for SMM control protein annotation, biochemical, small-molecule microarray, Alexa647 label, 635/667 nm fluorescence (AID 1118); conditions: BSA-A647 binding, fluorescence 635 nm, higher = more signal;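 note: score merges 667 nm emission intensity and signal-to-noise per printed compound spot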
Albumin (Bos taurus), sequence (P02769 whole entry, looked up): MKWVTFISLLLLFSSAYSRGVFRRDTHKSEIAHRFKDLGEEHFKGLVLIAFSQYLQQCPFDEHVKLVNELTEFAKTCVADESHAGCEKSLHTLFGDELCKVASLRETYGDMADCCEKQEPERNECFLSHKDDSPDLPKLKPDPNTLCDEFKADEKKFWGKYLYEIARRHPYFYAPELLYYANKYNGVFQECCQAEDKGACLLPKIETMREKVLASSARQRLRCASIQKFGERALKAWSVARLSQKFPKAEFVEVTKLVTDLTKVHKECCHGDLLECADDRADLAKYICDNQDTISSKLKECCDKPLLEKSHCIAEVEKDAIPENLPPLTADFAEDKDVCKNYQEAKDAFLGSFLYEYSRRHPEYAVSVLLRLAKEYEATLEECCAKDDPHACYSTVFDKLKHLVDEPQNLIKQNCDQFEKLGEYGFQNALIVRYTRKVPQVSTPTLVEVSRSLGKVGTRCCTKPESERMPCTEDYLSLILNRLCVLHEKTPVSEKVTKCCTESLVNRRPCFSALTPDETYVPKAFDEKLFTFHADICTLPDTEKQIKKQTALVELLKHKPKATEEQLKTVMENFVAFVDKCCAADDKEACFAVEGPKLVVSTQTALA

[1] = small-molecule microarray binders of probe aXIP, primary screen, biochemical, NeuroSMM set, 635/667 nm fluorescence (AID 1119); conditions: higher = more signal, called active from +8 up or from −8 down unless noted;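 note: probe is the protein aXip251-270 applied at 1 µg/mL to compound-printed slides; binding of probe to printed compounds measured as 667 nm fluorescence plus signal to noise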
[2] = small-molecule binders of probe aNOTCH3, primary screen, biochemical, small-molecule microarray, 635/667 nm fluorescence (AID 1120); conditions: higher = more signal; small-molecule microarray, probe aNOTCH3, fluorescence unless noted;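 note: probe is a biotin-tagged antibody raised against NOTCH3 rather than NOTCH3 protein; score merges spot fluorescence near 667 nm with spot signal to noise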
[3] = small-molecule binders of probe aNOTCH2, primary screen, biochemical, small-molecule microarray, 635/667 nm fluorescence (AID 1121); conditions: higher = more signal; small-molecule microarray, probe aNOTCH2, fluorescence unless noted;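 note: score merges feature fluorescence read at 667 nm with its signal to noise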
[4] = molecular target: Carbonic anhydrase 2 (Homo sapiens) (UniProt P00918); experiment: CAII small-molecule binders, profiling panel, biochemical, small-molecule microarray, Alexa647-labelled CAII (AID 1122); conditions: CAII-A647 binding fluorescence, higher = more signal
[5] = COS7 lysate on small-molecule microarray, probe aHis, 635 nm (AID 1123); conditions: higher = more signal; small-molecule microarray, COS7 cell lysate, probe aHis, fluorescence unless noted;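 note: z-score combines 667nm fluorescence intensity with signal-to-noise per printed compound spot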
[6] = compound binding in COS7 lysate, probe aLAP1, primary screen, cell lysate, small-molecule microarray (AID 1124); conditions: higher = more signal; small-molecule microarray, COS7 cell lysate, probe aLAP1, fluorescence unless noted;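 note: lysate comes from COS7 cells expressing LAP1 and is applied at 0.3 µg/mL; score merges spot fluorescence near 667 nm with signal-to-noise over triplicate slides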
Sam68 (KHDRBS1) = experiment: Sam68 small-molecule binders, primary screen, biochemical, small-molecule microarray, 635 nm fluorescence (AID 1125); conditions: small-molecule microarray binding, higher = more signal;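 note: score merges 667 nm channel intensity with signal to noise over triplicate slides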
[7] = tested on: Chordin-like protein 2 (CHRDL2); experiment: CHRDL2 small-molecule binders, primary screen, biochemical, small-molecule microarray, 635 nm fluorescence (AID 1126); conditions: small-molecule microarray binding, fluorescence 635 nm; higher = more signal;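 note: printed compound slides probed with Chrdl2 protein at 4 µg/mL for 1 h at 4 C; score merges 667 nm emission intensity with signal to noise over three replicate slides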
[8] = molecular target: Concanavalin-A (Canavalia ensiformis) (UniProt P02866); experiment: ConA small-molecule binders, primary screen, artefact control for SMM control protein annotation, biochemical, small-molecule microarray, Alexa647 label, 635 nm (AID 1127); conditions: ConA-A647 binding fluorescence, higher = more signal;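 note: z combines 667 nm emission intensity with signal-to-noise across three replicate slides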
Concanavalin-A (Canavalia ensiformis), sequence (P02866 whole entry, looked up): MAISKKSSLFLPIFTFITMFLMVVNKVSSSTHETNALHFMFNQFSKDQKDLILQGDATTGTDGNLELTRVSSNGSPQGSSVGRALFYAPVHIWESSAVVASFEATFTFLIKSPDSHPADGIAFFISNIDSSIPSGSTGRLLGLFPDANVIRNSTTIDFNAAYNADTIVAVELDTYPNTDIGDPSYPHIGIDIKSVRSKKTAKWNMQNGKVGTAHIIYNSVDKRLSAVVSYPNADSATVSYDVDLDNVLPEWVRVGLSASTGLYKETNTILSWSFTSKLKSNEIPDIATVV

[9] = anti-His antibody binders, primary screen, artefact control for SMM control protein annotation, biochemical, small-molecule microarray, 635 nm fluorescence (AID 1128); conditions: anti-His Alexa647 antibody binding, higher = more signal;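 note: score merges feature fluorescence with signal-to-noise for each printed compound spot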
[10] = tested on: Human papillomavirus type 1a E7 protein (residues 1-88); experiment: HPV1a E7 small-molecule binders, primary screen, biochemical, small-molecule microarray, residues 1-88, 635 nm (AID 1129); conditions: small-molecule microarray binding, fluorescence 635 nm; higher = more signal
[11] = molecular target: Focal adhesion kinase 1 (Homo sapiens) (UniProt Q05397); experiment: small-molecule microarray binders of FAK, primary screen, biochemical, 635/667 nm fluorescence, BSA, DTT (AID 1130); conditions: PTK2 binding, 635 nm fluorescence, higher = more signal;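 note: composite of spot emission at 667 nm and signal to noise over triplicate slides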
Focal adhesion kinase 1 (Homo sapiens), sequence (Q05397 whole entry, looked up): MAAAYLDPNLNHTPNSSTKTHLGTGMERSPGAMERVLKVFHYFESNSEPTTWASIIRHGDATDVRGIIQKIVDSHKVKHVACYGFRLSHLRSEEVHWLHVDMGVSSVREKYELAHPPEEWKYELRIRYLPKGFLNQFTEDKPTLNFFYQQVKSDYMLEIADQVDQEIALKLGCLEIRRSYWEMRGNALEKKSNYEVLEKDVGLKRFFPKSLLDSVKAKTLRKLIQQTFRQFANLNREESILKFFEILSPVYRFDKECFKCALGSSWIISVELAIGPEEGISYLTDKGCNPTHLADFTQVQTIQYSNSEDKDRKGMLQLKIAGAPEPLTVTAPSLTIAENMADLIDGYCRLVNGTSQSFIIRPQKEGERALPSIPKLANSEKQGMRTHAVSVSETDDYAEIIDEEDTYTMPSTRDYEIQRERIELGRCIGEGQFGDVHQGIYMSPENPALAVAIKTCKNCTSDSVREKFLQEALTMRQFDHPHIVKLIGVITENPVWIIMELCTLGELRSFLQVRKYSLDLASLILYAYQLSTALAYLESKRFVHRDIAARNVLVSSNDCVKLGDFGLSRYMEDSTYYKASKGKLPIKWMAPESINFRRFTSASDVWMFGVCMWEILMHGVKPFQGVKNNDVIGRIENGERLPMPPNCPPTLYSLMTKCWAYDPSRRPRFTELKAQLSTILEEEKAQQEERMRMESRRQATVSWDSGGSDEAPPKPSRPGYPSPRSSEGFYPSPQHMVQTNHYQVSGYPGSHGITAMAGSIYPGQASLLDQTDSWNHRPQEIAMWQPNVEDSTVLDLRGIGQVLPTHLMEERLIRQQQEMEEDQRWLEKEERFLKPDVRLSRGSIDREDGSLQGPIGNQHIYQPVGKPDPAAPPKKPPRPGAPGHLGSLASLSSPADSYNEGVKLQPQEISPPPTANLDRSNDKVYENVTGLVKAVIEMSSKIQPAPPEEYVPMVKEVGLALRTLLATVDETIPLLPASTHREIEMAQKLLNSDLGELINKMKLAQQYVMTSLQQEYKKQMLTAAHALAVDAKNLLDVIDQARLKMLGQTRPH

[12] = tested on: Fibrinogen (Alexa647-labelled); experiment: fibrinogen binders on compound microarrays, profiling panel, artefact control for SMM control-protein annotation, biochemical, small-molecule microarray, 635/667 nm fluorescence (AID 1131); conditions: fibrinogen-A647 binding fluorescence, higher = more signal;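 note: z-score merges 667 nm fluorescence with per-spot signal-to-noise over triplicate slides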
[13] = molecular target: Follistatin (Homo sapiens) (UniProt P19883); experiment: follistatin binders on small-molecule microarrays, primary screen, biochemical, small-molecule microarray, 635/667 nm fluorescence (AID 1132); conditions: FST binding, 635 nm fluorescence, higher = more signal
Follistatin (Homo sapiens), sequence (P19883 whole entry, looked up): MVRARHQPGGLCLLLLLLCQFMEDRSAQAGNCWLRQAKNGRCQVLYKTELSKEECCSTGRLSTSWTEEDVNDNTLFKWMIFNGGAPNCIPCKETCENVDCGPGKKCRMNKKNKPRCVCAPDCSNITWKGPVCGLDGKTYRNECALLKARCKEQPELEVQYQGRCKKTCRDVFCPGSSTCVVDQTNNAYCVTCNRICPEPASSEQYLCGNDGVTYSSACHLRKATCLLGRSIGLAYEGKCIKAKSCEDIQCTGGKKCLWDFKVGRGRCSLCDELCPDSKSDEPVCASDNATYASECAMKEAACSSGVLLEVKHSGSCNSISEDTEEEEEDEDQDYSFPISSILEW

[14] = molecular target: Fibroblast growth factor 2 (Homo sapiens) (UniProt P09038); experiment: FGF2 binders on small-molecule microarrays, primary screen, biochemical, small-molecule microarray, 635/667 nm fluorescence (AID 1133); conditions: small-molecule microarray binding, FGF2, fluorescence 635/667; higher = more signal
Fibroblast growth factor 2 (Homo sapiens), sequence (P09038 whole entry, looked up): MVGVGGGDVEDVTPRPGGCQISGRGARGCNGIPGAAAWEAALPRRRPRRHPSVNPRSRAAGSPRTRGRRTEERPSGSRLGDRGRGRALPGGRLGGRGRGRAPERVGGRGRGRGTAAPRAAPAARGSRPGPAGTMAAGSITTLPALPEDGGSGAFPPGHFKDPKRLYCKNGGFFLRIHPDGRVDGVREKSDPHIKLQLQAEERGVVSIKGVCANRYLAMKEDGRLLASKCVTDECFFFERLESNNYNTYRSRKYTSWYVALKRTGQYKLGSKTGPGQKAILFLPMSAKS

[15] = mitochondrial membrane potential change in A549 cells, profiling panel, cell-based, JC-1 fluorescence, basal, 24 h, 100 nL (AID 1138); conditions: higher = more signal;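 note: A549 lung adenocarcinoma cells under basal conditions with no added stimulus; test concentration not given here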
Lefty1 = Lefty1 binders on small-molecule microarrays, primary screen, biochemical, small-molecule microarray, 635/667 nm fluorescence (AID 1139); conditions: small-molecule microarray binding, fluorescence 635/667; higher = more signal
[16] = tested on: wheat germ agglutinin (Triticum aestivum), Alexa647-labelled; experiment: wheat germ agglutinin binders on compound microarrays, profiling panel, artefact control for SMM control-protein annotation, biochemical, small-molecule microarray, 635/667 nm fluorescence (AID 1140); conditions: WGA-A647 binding, 635 nm fluorescence, higher = more signal;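 note: score merges 667 nm feature emission with signal to noise over triplicate slides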
[17] = molecular target: Luciferin 4-monooxygenase (Photinus pyralis) (UniProt P08659); experiment: firefly luciferase enzyme inhibitors, primary screen, biochemical, luminescence, purified enzyme, 2006 set (AID 1141); conditions: SteadyGlo luminescence, 30 min; higher = more signal, called active from +8 up or from −8 down unless noted;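 note: cell-free assay with purified firefly luciferase at 100 ng per well in PBS; test concentration not given here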
Luciferin 4-monooxygenase (Photinus pyralis), sequence (P08659 whole entry, looked up): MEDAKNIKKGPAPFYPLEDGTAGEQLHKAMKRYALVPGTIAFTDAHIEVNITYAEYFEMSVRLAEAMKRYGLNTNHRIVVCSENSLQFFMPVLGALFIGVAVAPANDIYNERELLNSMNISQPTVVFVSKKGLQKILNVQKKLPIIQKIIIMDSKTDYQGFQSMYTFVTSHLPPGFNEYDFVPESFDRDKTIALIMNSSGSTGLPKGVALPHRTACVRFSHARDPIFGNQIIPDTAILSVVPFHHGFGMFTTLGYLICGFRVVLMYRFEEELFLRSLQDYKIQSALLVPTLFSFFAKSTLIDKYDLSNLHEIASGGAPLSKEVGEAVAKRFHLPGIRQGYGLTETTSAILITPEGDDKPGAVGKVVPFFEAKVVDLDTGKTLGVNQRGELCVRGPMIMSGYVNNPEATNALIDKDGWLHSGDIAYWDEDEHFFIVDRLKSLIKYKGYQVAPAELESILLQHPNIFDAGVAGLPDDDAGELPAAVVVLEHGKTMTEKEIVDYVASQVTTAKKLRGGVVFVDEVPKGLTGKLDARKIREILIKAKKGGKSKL

SMILES	composite z-score (Albumin (Bos taurus))	composite Z-score [1]	composite z-score [2]	composite z-score [3]	composite z-score [4]	composite z-score [5]	composite z-score [6]	composite z-score (Sam68 (KHDRBS1))	composite z-score [7]	composite z-score [8]	composite z-score [9]	composite z-score [10]	composite z-score [11]	composite z-score [12]	composite z-score [13]	composite z-score [14]	z-score [15]	composite z-score (Lefty1)	composite z-score [16]	z-score [17]
COC(=O)[C@@]1(Cc2ccc(F)cc2)[C@H]2c3cc(C(=O)N(C)C)[nH]c3C[C@H]2CN1C(=O)c1ccccc1	0.659	0.495 [setting not given] (inactive)	-0.0414 [setting not given]	-0.0763 [setting not given]	0.777	0.694 [setting not given]	0.18 [setting not given]	0.361	-0.268	0.419	1.8	0.733	0.745	0.817	-0.252	-0.0573	0.843	-0.855	0.186	-0.0137 [setting not given] (inactive)
CCOC(=O)[C@H]1CC=C2C(=O)Oc3ccc(Br)cc3[C@@H]21	-0.104	0.35 (inactive)	-0.245	-0.0896	0.663	1.95	0.328	0.893	-1.24	1.13	0.819	1.27	1.87	0.474	-1.1	-1.3	-0.896	-1.66	-0.0424	0.936 (inactive)
CCCc1cc2c(n1CCO)C(C)C1CN(C(=O)c3ccccc3)C(C)(C(=O)OC)C21 (stereo not given)	0.979	0.43 (inactive)	1.25	0.424	0.843	3.26	1.09	0.563	-1.23	1.11	2.55	1.14	1.42	0.64	-0.315	-0.634	0.9	-0.875	1.25	1.54 (inactive)
c1ccc(-c2cc3c(nc2-c2ccccc2)CCNC3)cc1	0.525	-0.369 (inactive)	0.103	-0.131	-0.301	-0.323	-0.171	-0.653	0.12	-0.269	-0.0778	-0.716	-0.0306	0.357	-0.444	0.0533	0.631	0.0391	0.326	-0.13 (inactive)
CCCc1cc2c(n1Cc1ccco1)C(C)C1CN(C(=O)c3ccccc3)C(C)(C(=O)OC)C21 (stereo not given)	0.953	0.829 (inactive)	0.247	0.374	0.744	0.747	0.859	0.878	0.515	0.851	1.7	0.806	0.307	0.717	1.13	-0.0321	-0.0794	0.494	1.29	-7.6 (inactive)
